High-throughput results deposited in PubChem by National Center for Advancing Translational Sciences (NCATS).
DT40 TDP1 no CPT: qHTS for Inhibitors of human tyrosyl-DNA phosphodiesterase 1 (TDP1): qHTS in cells in absence of CPT; DT40 Tdp1-/- hTDP1 cells, no CPT, ATP luminescence, 48 h; Potency, µM (highest dose often 46.2 µM), for the others: at the highest dose activity change, negative = growth inhibition, most hits filed as inhibitors; 420,000 tested, 15% active; AID 686978, 2013; note: potency is the fitted concentration of half-maximal effect; nearly all actives have a fitted effect of over 55% in size
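Readout: luminescence from CellTiter-Glo after 30 min in the dark at RT. Cells: DT40 Tdp1-/- with stable hTDP1, 400/well. Exposure: compounds alone, ≥48 hr, 37 °C.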
HT1080 IDH1KD tx: HT-1080 IDH1 knockdown cell toxicity (counter line) | Potency, µM (titrated, usually from 46.1 µM), for the others: at the highest dose activity, negative = toxicity, usual class: cytotoxic | 360,000 tested, 2% active | HT-1080 IDH1 knockdown viability, ATP luminescence, 48 h;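 note: potency is the fitted concentration of half-maximal effect; 0% = DMSO wells and -100% = cell-free medium wells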
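Luminescent ATP read-out (CellTiter-Glo, 10 min at room temperature) after 48 h compound exposure at 37 °C gave viability of IDH1-knockdown HT-1080 cells. Activity was normalised to DMSO and cell-free wells, then fitted as concentration-response curves.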
IL1B secr inh: blocks inflammasome-driven IL-1 beta release. THP-1 LPS/ATP IL-1B secretion, AlphaLISA, 16 h; hits give low values. activity change, % at 57.5 µM. 360,000 tested, 4.7% active. AID 743279; in the data active = activity change below about -50%; inconclusive = mostly about -30% to -49%
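Secreted IL-1B measured by AlphaLISA bead assay after 16 h compound exposure of THP-1 cells; compounds (final up to 57.5 uM) added 1 h before LPS (250 ng/mL) and ATP (1.25 mM) stimulation; lower signal means less secretion.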
ALOX12 inh: ALOX12 (human) lipoxygenase inhibition | purified 12hLO, xylenol orange hydroperoxide absorbance | Potency, µM (titrated, usually from 108 µM), for inactives: at the highest dose activity change, negative = inhibition, usual class: inhibitors | 580,000 tested, 1.1% active | AID 1671190; note: potency is the fitted concentration of half-maximal effect
Target sequence (P18054 whole entry, looked up): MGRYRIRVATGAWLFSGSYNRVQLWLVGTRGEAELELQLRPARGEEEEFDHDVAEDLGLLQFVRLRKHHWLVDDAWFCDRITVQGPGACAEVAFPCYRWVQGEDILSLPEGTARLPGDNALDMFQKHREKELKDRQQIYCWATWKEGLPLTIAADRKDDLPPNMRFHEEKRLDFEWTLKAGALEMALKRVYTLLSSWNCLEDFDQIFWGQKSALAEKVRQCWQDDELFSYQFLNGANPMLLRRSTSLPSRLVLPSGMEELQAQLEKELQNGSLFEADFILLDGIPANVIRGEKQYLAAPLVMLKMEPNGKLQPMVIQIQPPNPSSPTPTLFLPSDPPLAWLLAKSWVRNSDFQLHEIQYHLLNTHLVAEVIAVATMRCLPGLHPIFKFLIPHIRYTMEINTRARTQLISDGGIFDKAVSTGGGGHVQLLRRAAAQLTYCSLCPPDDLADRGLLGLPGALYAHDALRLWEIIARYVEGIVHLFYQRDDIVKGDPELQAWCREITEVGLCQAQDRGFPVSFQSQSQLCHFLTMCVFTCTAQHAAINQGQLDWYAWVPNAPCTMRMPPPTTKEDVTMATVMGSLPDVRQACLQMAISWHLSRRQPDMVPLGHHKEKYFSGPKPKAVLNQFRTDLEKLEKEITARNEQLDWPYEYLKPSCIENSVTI
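Purified human 12hLO at 150 nM in 25 mM Hepes, 0.01% Triton X-100, pH 7.0, preincubated 15 min at room temperature with compound. Reaction started with 40 uM arachidonic acid, 30 min at room temperature. Hydroperoxide measured by Fe-xylenol orange, 573/405 nm absorbance ratio.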
HT1080-NT tox: kills 2HG-producing HT-1080-NT fibrosarcoma cells. HT-1080-NT fibrosarcoma viability, CellTiter-Glo ATP luminescence, 48 h. Potency, µM (series often up to 46.1 µM), without a hit: top-dose activity, negative = less viability, most hits filed as cytotoxic. 360,000 tested, 1.6% active. AID 686970;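 note: NT is the 2HG producing partner of a matched IDH1 knockdown line; potency is the fitted concentration of half-maximal effect; 0% = DMSO-treated cells and -100% = media-only wells without cells; nearly all actives have a fitted effect of over 55% in size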
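Luminescent CellTiter-Glo readout after 48 hours of compound exposure at 37 degrees C defined viability of HT-1080-NT cells. Activity was normalized to DMSO wells and cell-free media wells; concentration-response curves were fitted and assigned curve classes.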
DT40 TDP1 CPT: growth inhibition of DT40 Tdp1-/-;hTDP1 cells with camptothecin (screen for TDP1 inhibitors); 420,000 tested, 12% active; chicken DT40 Tdp1-/-;hTDP1 cells + 20 nM CPT, ATP luminescence, 48 h; AID 686979; Potency, µM (highest dose often 46.2 µM), for inactives: at the top dose activity change, negative = growth inhibition, hits mostly inhibitors; note: potency is the fitted concentration of half-maximal effect; nearly all actives have a fitted effect of over 55% in size
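Chicken DT40 Tdp1-/- cells complemented with human TDP1, 400 cells/well, exposed to compounds plus 20 nM camptothecin for at least 48 h at 37 C; viability read as ATP content by CellTiter-Glo luminescence.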
* = called active by the depositor; i = inactive; ? = inconclusive; nt = no result given; [ ] = remark or other dose. Shown is part of a subset that was picked to be rich in hits. Unless noted, calls come from the whole dose curve; as a rule, active = well fitted curve in the direction sought with a large enough effect; inconclusive = small, poorly fitted or top-dose-only effect, or another doubt; inactive = no such curve, though single readings can be large; an effect the other way counts as inactive or inconclusive. Unless noted, % is set by controls: 0 for no effect and ±100 for the full control effect.

SMILES	DT40 TDP1 no CPT	HT1080 IDH1KD tx	IL1B secr inh	ALOX12 inh	HT1080-NT tox	DT40 TDP1 CPT
COc1ccc2[nH]c(C)c(C(=O)CNc3nccs3)c2c1	10µM*	nt	nt	nt	nt	7.94µM*
CCOc1ccc(-c2nc(S(=O)(=O)c3ccccc3)c(NC)o2)cc1	-0.4%	17.6%	5.0	0.0%	-8.3%	14.1%
c1ccc2c(c1)ncn2CCCOc1ccc2c(c1)CCC2	20.6µM*	?	-53.4*	2.1%	?	?
CC#CCn1cc2c3c(cccc31)[C@H](CC(C)C)N[C@H](C(=O)NCc1ccco1)C2	nt	nt	nt	-2.8%[176 µM]	nt	nt
CCC1CCCCN1S(=O)(=O)c1ccc(NC(=O)c2cc(=O)c3c(C)cc(C)cc3o2)cc1 (stereo unspecified)	14.6µM*	nt	nt	-10.5%	nt	-27.1%
O=C(Cn1cc(S(=O)(=O)Cc2cccc([N+](=O)[O-])c2)c2ccccc21)N1CCOCC1	-8.0%	-0.6%	i	139.9%	-0.5%	4.3%
O=C(COc1ccc(Cl)cc1Br)N1CCN(S(=O)(=O)c2ccccc2)CC1	?	-6.9%	?	-9.0%	-2.9%	?
Cc1ccc(S(=O)(=O)N2CCN(Cc3nc4ccc(C)cc4o3)CC2)cc1	?	nt	nt	-19.5%	nt	-26.1%
O=C(c1cccc(Cl)c1)c1nn(-c2ccccc2)c(=O)cc1C(F)(F)F	?	?	-102.1*	?	?	16.4µM*
Cc1cc(C)[n+]2n1C(=O)C(c1ccccc1)=C2[O-]	2.1%	-6.7%	-8.4	-5.3%	-2.9%	-4.1%
O=C(CCN1CCN(Cc2ccccc2)CC1)Nc1cccc(Br)c1	16.4µM*	-16.5%	-16.1	-11.0%	-10.3%	16.4µM*
CCOC(=O)N1CCN(C(=O)CN(c2cccc(Cl)c2C)S(=O)(=O)c2ccc(C)cc2)CC1	?	nt	nt	-21.2%	nt	20.6µM*
Cc1ccc(N2CCN(C3=NC(=O)C(Cc4ccccc4)S3)CC2)cc1 (stereo unspecified)	23.1µM*	11.4%	4.1	-22.6%	6.7%	29.1µM*
Cc1nc(-c2ccc(C)c(S(=O)(=O)N3CCC(C(=O)Nc4ccc(Cl)cc4)CC3)c2)no1	?	nt	nt	?	nt	16.4µM*
CCOC(=O)c1c(NC(=O)CSc2nnc(CNc3ccc(Cl)cc3)o2)sc(C)c1C	13µM*	-24.6%	-8.6	-22.5%	-18.6%	?
CCNc1ncc2nc(-c3ccc(OC)cc3)c(=O)n(C)c2n1	-6.5%	nt	nt	?	nt	?
COCCNC(=O)/C(C#N)=C/c1ccc(O)cc1	-14.2%	-12.6%	1.7	3.0%	-10.4%	-21.5%
CCOC(=O)N1CCN(C(=O)c2ccc3c(c2)N=C(C)c2cc(Cl)ccc2S3)CC1	11.6µM*	1.8%	-10.4	0.0%	24.6%	?
NC(=O)c1sc2nc(-c3ccco3)ccc2c1N	-25.8%	13.2%	-67.8*	?	10.3%	-18.7%
COc1ccc(-c2noc([C@@H]3Cc4nc[nH]c4CN3C(=O)NC3CCCCC3)n2)cc1	nt	nt	nt	3.55µM*	nt	nt
COc1ccc(S(=O)(=O)Cc2ccc(C(=O)NCc3ccc(C)cc3)o2)cc1	23.1µM*	-11.6%	-16.8	-1.3%	5.1%	-12.6%
CCc1nc2ccc(C(=O)Nc3cccc(OCC(=O)N(C)C)c3)cn2c1N(CC)CCN(C)C	9.0%	4.1%	9.2	-11.9%	17.0%	9.8%
